In PubChem BioAssay (Tox21):
Values joined by “and” are separate entries in the source; they are usually repeats but may differ in a detail not shown here. Identical values can stand only once. The source holds several records for some structures; these can differ, active in one and inactive in another. Active and inactive are the calls of the source. Unless noted, calls come from the whole dose curve; as a rule, active = well fitted curve in the direction sought with a large enough effect in the repeat runs; inconclusive = weak or mixed curves; inactive = no such curve, though single readings can be large; an effect the other way counts as inactive or inconclusive.

Key:
[1] = qHTS assay to identify small molecule antagonists of the glucocorticoid receptor (GR) signaling pathway - cell viability counter screen (AID 720693); note: nearly all actives have a fitted effect of over 55% in size; note: potency is the fitted concentration of half-maximal effect
[2] = qHTS assay for identifying genotoxic compounds that show differential cytotoxicity against isogenic chicken DT40 cell lines with known DNA damage response pathways - wild type cell line (AID 743012); note: nearly all actives have a fitted effect of over 60% in size; note: potency is the fitted concentration of half-maximal effect
Procedure, shortened: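 Using parental DT40 (300 cells/well), compounds delivered in DMSO incubate 40 h at 37 C/5% CO2. CellTiter-Glo reagent then stands 30 min at room temperature, and luminescence gives cell viability.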

[3] = qHTS assay for identifying genotoxic compounds that show differential cytotoxicity against isogenic chicken DT40 cell lines with known DNA damage response pathways - Rev3 mutant cell line (AID 743014); note: nearly all actives have a fitted effect of over 55% in size; note: potency is the fitted concentration of half-maximal effect
[4] = qHTS assay for identifying genotoxic compounds that show differential cytotoxicity against isogenic chicken DT40 cell lines with known DNA damage response pathways - Rad54/Ku70 mutant cell line (AID 743015); note: nearly all actives have a fitted effect of over 60% in size; note: potency is the fitted concentration of half-maximal effect
[5] = qHTS assay to identify small molecule antagonists of the androgen receptor (AR) signaling pathway - cell viability counter screen (AID 743033; note: nearly all actives have a fitted effect of over 45% in size; note: potency is the fitted concentration of half-maximal effect)
[6] = biological target: Androgen receptor (Homo sapiens) (UniProt P10275); test: qHTS assay to identify small molecule agonists of the androgen receptor (AR) signaling pathway using the MDA cell line (AID 743040; note: nearly all actives have a fitted effect of over 20% in size)
Procedure, shortened: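 MDA-kb2 breast carcinoma cells carrying MMTV-luciferase (responsive to AR and GR), plated 5 h then treated 16 h with compounds at 37C, 0% CO2. Read-out was ONE-Glo luminescence after 30 min at room temperature.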

[7] = qHTS assay to identify small molecule antagonists of the androgen receptor (AR) signaling pathway using the MDA cell line - cell viability counter screen (AID 743041; note: nearly all actives have a fitted effect of over 45% in size; note: potency is the fitted concentration of half-maximal effect)
Procedure, shortened: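 MDA-kb2 AR-luc cells (MMTV-luciferase, AR/GR responsive) treated with compounds plus R1881 agonist for 16 h at 37C. CellTiter-Fluor added at 15.5 h; fluorescence read after 30 min in the same wells.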

[8] = biological target: Androgen receptor (Homo sapiens) (UniProt P10275); test: qHTS assay to identify small molecule antagonists of the androgen receptor (AR) signaling pathway using the MDA cell line (AID 743042; note: nearly all actives have a fitted effect of over 55% in size; note: potency is the fitted concentration of half-maximal effect)
Procedure, shortened: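 MDA-kb2 breast carcinoma cells carrying MMTV-luciferase (AR/GR responsive) were co-treated with compounds and the agonist R1881 for 16 h at 37C. Inhibition read as ONE-Glo luminescence; CellTiter-Fluor fluorescence measured in parallel for cytotoxicity.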

[9] = qHTS assay to identify small molecule antagonists of the thyroid receptor (TR) signaling pathway - cell viability counter screen (AID 743064); note: nearly all actives have a fitted effect of over 50% in size; note: potency is the fitted concentration of half-maximal effect
Procedure, shortened: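 Viability of T3-stimulated (1 nM final) GH3.TRE-Luc cells is measured by CellTiter-Fluor fluorescence after 23.5 h compound exposure at 37 °C plus 30 min reagent incubation.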

[10] = qHTS assay to identify small molecule antagonists of the estrogen receptor alpha (ER-alpha) signaling pathway - cell viability counter screen (AID 743074; calls by dose curve;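 note: HEK293 cells carrying ER-alpha-UAS-bla reporter stimulated with 17beta-estradiol; nearly all actives have a fitted effect of over 45% in size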; note: potency is the fitted concentration of half-maximal effect)
[11] = biological target: Estrogen receptor (Homo sapiens) (UniProt P03372); test: qHTS assay to identify small molecule agonists of the estrogen receptor alpha (ER-alpha) signaling pathway (AID 743075; calls by dose curve; note: potency is the fitted concentration of half-maximal effect); settings: HEK293 ER-alpha-UAS-bla, beta-lactamase FRET ratio, 18 h; activation: at 70.1 µM (top of the series)
[12] = biological target: Estrogen receptor (Homo sapiens) (UniProt P03372); test: qHTS assay to identify small molecule agonists of the estrogen receptor alpha (ER-alpha) signaling pathway using the BG1 cell line (AID 743079); settings: BG1Luc4E2 cells, ERE-luciferase agonist, 22 h; note: nearly all actives have a fitted effect of over 20% in size
Aromatase (Homo sapiens) = Aromatase (Homo sapiens) (UniProt P11511); test: qHTS assay to identify aromatase inhibitors (AID 743083); note: nearly all actives have a fitted effect of over 55% in size; note: potency is the fitted concentration of half-maximal effect
[13] = biological target: Androgen receptor (Homo sapiens) (UniProt P10275); test: qHTS assay to identify small molecule antagonists of the androgen receptor (AR) signaling pathway (AID 743035; active = well fitted inhibition curve with a large enough effect in the signal ratio in the repeat runs, not every such curve was filed as active; inconclusive = weak or mixed curves, or effect the other way; inactive = no such curve, though single readings can be large or run the other way; the % refers to the signal ratio; note: potency is the fitted concentration of half-maximal effect)
Procedure, shortened: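 Using qHTS, AR-UAS-bla GripTite HEK293 cells received compound, then R1881, and were cultured 16 h at 37C/5% CO2 before a 2 h room-temperature LiveBLAzer B/G FRET substrate step and fluorescence measurement.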

[14] = qHTS assay to identify small molecule antagonists of the thyroid receptor (TR) signaling pathway (AID 743065); note: nearly all actives have a fitted effect of over 55% in size; note: potency is the fitted concentration of half-maximal effect
Procedure, shortened: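 GH3.TRE-Luc rat pituitary cells (two TREs driving luciferase) were dosed with compound, then stimulated with 1 nM T3 (final) for 23.5 h at 37 C. ONE-Glo luminescence was the read-out, with CellTiter-Fluor fluorescence as the cytotoxicity counter-screen.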

[15] = test system: thyroid hormone receptor (rat, GH3 cells); test: qHTS assay to identify small molecule agonists of the thyroid receptor (TR) signaling pathway (AID 743066; calls by dose curve)
[16] = biological target: Estrogen receptor (Homo sapiens) (UniProt P03372); test: qHTS assay to identify small molecule antagonists of the estrogen receptor alpha (ER-alpha) signaling pathway (AID 743069; active = well fitted curve in the direction sought with a large enough effect in the signal ratio in the repeat runs, not every such curve was filed as active; inconclusive = weak or mixed curves, or effect the other way; inactive = no such curve, though single readings can be large or run the other way; the % refers to the signal ratio; note: potency is the fitted concentration of half-maximal effect)
Procedure, shortened: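 HEK293 ER-alpha-UAS-bla GripTite cells, held overnight in 2% charcoal-stripped FBS, 5,000 cells/well, preincubated 4 h, then compound plus 17beta-estradiol for 18 h at 37C. Beta-lactamase read by LiveBLAzer B/G FRET substrate, 2 h at room temperature.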

[17] = qHTS assay to identify small molecule antagonists of the estrogen receptor alpha (ER-alpha) signaling pathway using the BG1 cell line - cell viability counter screen (AID 743081);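 note: compound given together with 17beta-estradiol as the ER stimulus; nearly all actives have a fitted effect of over 45% in size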; note: potency is the fitted concentration of half-maximal effect
[18] = qHTS assay to identify small molecule antagonists of the estrogen receptor alpha (ER-alpha) signaling pathway using the BG1 cell line (AID 743080; calls by dose curve;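 note: BG1 cells stimulated with 17beta-estradiol alongside compound; nearly all actives have a fitted effect of over 25% in size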; note: potency is the fitted concentration of half-maximal effect)
Procedure, shortened: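 After 5 days in phenol-red-free 10% charcoal-stripped FBS medium, BG1-Luc-4E2 cells were seeded, left 24 h at 37 C, co-treated with compounds and 17beta-estradiol for 21.5 h, then assayed for viability and luciferase.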

[19] = biological target: Androgen receptor (Homo sapiens) (UniProt P10275); test: qHTS assay to identify small molecule agonists of the androgen receptor (AR) signaling pathway (AID 743036; active = well fitted activation curve with a large enough effect in the signal ratio in the repeat runs, with a control signal flat, not every such curve was filed as active; inconclusive = weak or mixed curves, or effect the other way; inactive = no such curve, though single readings can be large or run the other way; the % refers to the signal ratio)
Procedure, shortened: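 Screening used 2,000 AR-bla HEK293 cells per well, treated 16 h at 37C with test compounds in DMSO alongside positive and DMSO-only controls; beta-lactamase activity was then read by LiveBLAzer B/G FRET fluorescence after 2 h at room temperature.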
% is set by controls: 0 for no effect and ±100 for the full control effect.

Sequence of Aromatase (Homo sapiens) (P11511 whole entry, looked up): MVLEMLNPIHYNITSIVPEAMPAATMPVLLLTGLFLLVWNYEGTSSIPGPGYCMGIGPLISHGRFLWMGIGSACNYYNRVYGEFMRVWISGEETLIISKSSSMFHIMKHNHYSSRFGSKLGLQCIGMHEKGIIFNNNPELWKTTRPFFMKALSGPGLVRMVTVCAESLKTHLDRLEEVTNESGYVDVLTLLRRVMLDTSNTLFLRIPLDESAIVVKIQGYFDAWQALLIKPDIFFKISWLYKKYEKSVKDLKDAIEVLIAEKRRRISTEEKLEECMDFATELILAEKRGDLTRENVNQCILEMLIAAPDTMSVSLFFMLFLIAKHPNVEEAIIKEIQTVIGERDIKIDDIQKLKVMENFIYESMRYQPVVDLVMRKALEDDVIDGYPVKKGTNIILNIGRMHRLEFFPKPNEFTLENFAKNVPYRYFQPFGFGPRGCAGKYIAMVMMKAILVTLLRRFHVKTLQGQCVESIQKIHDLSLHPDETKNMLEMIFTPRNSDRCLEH
Sequence of Estrogen receptor (Homo sapiens) (P03372 whole entry, looked up): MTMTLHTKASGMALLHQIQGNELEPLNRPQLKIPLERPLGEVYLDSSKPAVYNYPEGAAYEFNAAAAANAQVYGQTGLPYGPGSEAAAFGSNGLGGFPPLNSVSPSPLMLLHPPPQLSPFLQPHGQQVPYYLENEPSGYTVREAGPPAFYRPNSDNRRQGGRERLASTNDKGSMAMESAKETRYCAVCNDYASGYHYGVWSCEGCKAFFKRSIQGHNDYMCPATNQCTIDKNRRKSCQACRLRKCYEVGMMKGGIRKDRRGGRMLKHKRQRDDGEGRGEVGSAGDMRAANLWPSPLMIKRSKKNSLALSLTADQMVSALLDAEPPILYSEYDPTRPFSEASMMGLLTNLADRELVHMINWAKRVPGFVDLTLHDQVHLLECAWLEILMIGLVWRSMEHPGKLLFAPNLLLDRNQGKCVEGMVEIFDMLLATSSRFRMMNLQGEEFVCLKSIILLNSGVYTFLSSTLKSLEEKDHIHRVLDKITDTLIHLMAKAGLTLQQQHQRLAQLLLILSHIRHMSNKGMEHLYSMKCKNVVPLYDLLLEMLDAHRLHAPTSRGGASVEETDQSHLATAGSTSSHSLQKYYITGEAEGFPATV
Sequence of Androgen receptor (Homo sapiens) (P10275 whole entry, looked up): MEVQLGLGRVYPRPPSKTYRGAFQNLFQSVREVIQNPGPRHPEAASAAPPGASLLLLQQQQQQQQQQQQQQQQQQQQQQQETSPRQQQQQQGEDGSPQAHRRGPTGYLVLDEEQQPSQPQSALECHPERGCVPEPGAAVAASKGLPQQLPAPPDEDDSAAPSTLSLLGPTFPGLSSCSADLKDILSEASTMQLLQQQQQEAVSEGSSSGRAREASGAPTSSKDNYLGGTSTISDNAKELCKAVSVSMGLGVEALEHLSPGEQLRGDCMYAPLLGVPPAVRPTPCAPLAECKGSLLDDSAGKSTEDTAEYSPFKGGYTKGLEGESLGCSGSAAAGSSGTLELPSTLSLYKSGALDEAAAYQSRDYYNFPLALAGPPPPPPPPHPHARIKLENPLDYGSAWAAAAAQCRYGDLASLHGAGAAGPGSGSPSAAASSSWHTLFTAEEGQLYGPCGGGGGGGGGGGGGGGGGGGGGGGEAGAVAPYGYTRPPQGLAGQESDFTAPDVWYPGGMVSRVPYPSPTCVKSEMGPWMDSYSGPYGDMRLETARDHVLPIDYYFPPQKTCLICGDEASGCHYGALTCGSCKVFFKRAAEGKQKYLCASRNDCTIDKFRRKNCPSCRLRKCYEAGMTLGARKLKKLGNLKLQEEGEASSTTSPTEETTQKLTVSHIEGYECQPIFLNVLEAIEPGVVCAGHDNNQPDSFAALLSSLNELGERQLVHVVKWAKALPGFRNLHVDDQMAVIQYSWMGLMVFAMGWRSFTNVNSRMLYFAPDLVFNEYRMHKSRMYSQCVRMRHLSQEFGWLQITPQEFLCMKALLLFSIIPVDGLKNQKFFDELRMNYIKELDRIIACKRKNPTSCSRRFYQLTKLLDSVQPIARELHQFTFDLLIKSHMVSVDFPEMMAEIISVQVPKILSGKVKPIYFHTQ

O=C1C=CC(=O)N1
inactive: Potency [6] | Potency [11] | activation ([12]; at 95 µM (top of the series)) -8.49%
active: Potency [1] 31.7 µM | Potency [2] 6.28 µM | Potency [3] 2.5 µM | Potency [4] 5.59 µM | Potency [5] 22.5 µM | Potency [7] 55.9 µM | Potency [8] 31.4 µM | Potency [9] 9.95 µM | Potency [10] 56.4 µM | Potency (Aromatase (Homo sapiens)) 8.86 µM

CCC(C)Nc1ccc(NC(C)CC)cc1 (stereo unspecified)
active: Potency [1] 44.5 µM | Potency [2] 12.4 µM | Potency [3] 5.55 µM | Potency [4] 6.99 µM | Potency [5] 12.5 µM | Potency [13] 8.88 µM | Potency [7] 19.7 µM | Potency [8] 8.8 µM | Potency [9] 14 µM | Potency [14] 14 µM | Potency [16] 22.3 µM [inconclusive] | Potency [10] 25 µM | Potency [17] 24.8 µM | Potency (Aromatase (Homo sapiens)) 3.93 µM
inactive: Potency [6] | Potency [15]

N#CSc1ccc(N)c([N+](=O)[O-])c1
active: Potency [1] 55.3 µM | Potency [2] 12.3 µM | Potency [3] 6.9 µM | Potency [4] 9.75 µM | Potency [5] 24.7 µM | Potency [13] 43.9 µM | Potency [7] 61.5 µM | Potency [8] 61.5 µM | Potency [9] 54.8 µM | Potency [16] 27.7 µM [inconclusive] | Potency [17] 54.8 µM | Potency (Aromatase (Homo sapiens)) 27.5 µM
inactive: Potency [6] | Potency [15] | Potency [10] | Potency [11] | activation ([12]; at 95 µM (top of the series)) -0.741%

Oc1ccc(C2(c3ccc(O)cc3)CC3CC2C2CCCC32)cc1 (stereo unspecified)
active: Potency [5] 47 µM | Potency [9] 26.2 µM | Potency [14] 29.4 µM | Potency [16] 0.0592 µM [inconclusive] | Potency [18] 1.31 µM | Potency (Aromatase (Homo sapiens)) 1.86 µM
inactive: Potency [1] | Potency [2] | Potency [3] | Potency [4] | Potency [6] | Potency [15] | Potency [17]

NNC(=O)c1cccc(C(=O)NN)c1
inactive: Potency [1] | Potency [2] | Potency [3] | Potency [4] | Potency [5] | Potency [13] | Potency [19] | Potency [6] | Potency [7] | Potency [8] | Potency [9] | Potency [14] | Potency [15] | Potency [16] | Potency [10] | Potency [11] | activation ([12]; at 70.3 µM (top of the series)) 4.33% | Potency [18] | Potency [17] | Potency (Aromatase (Homo sapiens))

Cc1c(C)c2c(c(C)c1O)CCC(C)(COc1ccc(CC3SC(=O)NC3=O)cc1)O2 (stereo unspecified)
inactive and 24.5 µM (active): Potency [5]
active: Potency [2] 10.6 µM and 17.2 µM | Potency [3] 26.6 µM and 15.4 µM | Potency [4] 10.6 µM and 24.3 µM | Potency [14] 13.3 µM and 24.3 µM | Potency [18] 23.7 µM | Potency (Aromatase (Homo sapiens)) 29.8 µM and 61.1 µM
inactive: Potency [1] | Potency [6] | Potency [7] | Potency [15] | Potency [10] | Potency [11] | Potency [17]

[Cl][Bi]([Cl])([c]1ccccc1)([c]1ccccc1)[c]1ccccc1
inactive: Potency [6]
active: Potency [1] 48.7 µM | Potency [2] 1.36 µM | Potency [3] 2.16 µM | Potency [4] 2.42 µM | Potency [5] 12.2 µM | Potency [7] 27.1 µM | Potency [8] 13.6 µM | Potency [9] 1.71 µM | Potency [14] 0.682 µM | Potency [10] 48.7 µM | Potency [11] 6.13 µM [inconclusive] | Potency [17] 60.8 µM | Potency (Aromatase (Homo sapiens)) 6.82 µM

CCCCCCCCCCCCCCCCCC[N+](C)(C)Cc1ccccc1
active: Potency [1] 19.7 µM | Potency [2] 0.978 µM | Potency [3] 0.777 µM | Potency [4] 0.871 µM | Potency [5] 19.7 µM | Potency [7] 17.4 µM | Potency [8] 12.3 µM | Potency [9] 11 µM | Potency [14] 7.77 µM | Potency [10] 22.1 µM | Potency (Aromatase (Homo sapiens)) 21.9 µM
inactive: Potency [6] | Potency [15]

Cc1onc(-c2c(Cl)cccc2Cl)c1C(=O)N[C@@H]1C(=O)N2[C@@H]1SC(C)(C)[C@@H]2C(=O)O
inactive: Potency [1] | Potency [2] | Potency [3] | Potency [4] | Potency [5] | Potency [6] | Potency [7] | Potency [8] | Potency [9] | Potency [15] | Potency [10] | Potency [17] | Potency (Aromatase (Homo sapiens))

CS(=O)(=O)CCNCc1ccc(-c2ccc3ncnc(Nc4ccc(OCc5cccc(F)c5)c(Cl)c4)c3c2)o1
inactive: Potency [1] | Potency [2] | Potency [3] | Potency [4] | Potency [5] | Potency [13] | Potency [6] | Potency [7] | Potency [8] | Potency [9] | Potency [14] | Potency [15] | Potency [16] | Potency [11] | Potency [18] | Potency [17] | Potency (Aromatase (Homo sapiens))

NNc1nc(-c2ccc([N+](=O)[O-])cc2)cs1
inactive: Potency [6] | Potency [15] | Potency [11]
active: Potency [1] 43.6 µM | Potency [2] 6.11 µM | Potency [3] 1.72 µM | Potency [4] 4.33 µM | Potency [5] 30.9 µM | Potency [13] 24.5 µM | Potency [7] 61.1 µM | Potency [8] 48.6 µM | Potency [9] 68.6 µM | Potency [14] 30.6 µM | Potency [10] 15.5 µM | Potency [17] 54.5 µM | Potency (Aromatase (Homo sapiens)) 43.3 µM
